# Test results taken from PubChem BioAssay AID2429 (National Center for Advancing Translational Sciences (NCATS), 2010).
# The other results are listed elsewhere or left out. The source made the active and inactive calls. The call rests on the fitted dose curve.
# Target: 15-hydroxyprostaglandin dehydrogenase [NAD(+)] (Homo sapiens) (UniProt P15428)
# Experiment: Confirmation qHTS Assay for Inhibitors of HPGD (15-Hydroxyprostaglandin Dehydrogenase)
# Conditions: recombinant HPGD, NADH fluorescence, PGE2 substrate
# Source text: Assay Overview: Human 15-Hydroxyprostaglandin dehydrogenase (HPGD) catalyzes the inactivation of prostaglandin E2, and plays a major role in cancer biology by antagonizing the oncogenic potential of cyclooxygenase type 2 (COX2). Assays are available, based on absorbance/fluorescence increase of NADH with the substrate 15-OH prostaglandin E2. Inhibition of HPGD activity was screened by utilizing prostaglandin as an electron donor and NAD+ as an electron acceptor/cofactor. An increase in the fluorescence intensity due to conversion of NAD+ to NADH was used to measure the enzyme activity. This assay is a confirmation screen of primary qHTS protocol (See AID 894). References 1. Myung SJ, Rerko RM, Yan M, Platzer P, Guda K, Dotson A, Lawrence E, Dannenberg AJ, Lovgren AK, Luo G, Pretlow TP, Newman RA, Willis J, Dawson D, Markowitz SD. 15-Hydroxyprostaglandin dehydrogenase is an in vivo suppressor of colon tumorigenesis. Proc Natl Acad Sci U S A. 2006 Aug 8;103(32):12098-102. 2. […]
# Buffer: 50 mM Tris-HCl, 0.01% Tween 20, pH 8. […] The plates were immediately transferred to and read 5 times every 30 seconds on ViewLux High-throughput CCD imager (Perkin-Elmer) using 360 nm excitation and 450 nm emission fluorescence protocol. The fluorescence intensity difference between the last and the first time points was used to compute reaction progress.
# Sequence of 15-hydroxyprostaglandin dehydrogenase [NAD(+)] (Homo sapiens) (P15428 whole entry, looked up): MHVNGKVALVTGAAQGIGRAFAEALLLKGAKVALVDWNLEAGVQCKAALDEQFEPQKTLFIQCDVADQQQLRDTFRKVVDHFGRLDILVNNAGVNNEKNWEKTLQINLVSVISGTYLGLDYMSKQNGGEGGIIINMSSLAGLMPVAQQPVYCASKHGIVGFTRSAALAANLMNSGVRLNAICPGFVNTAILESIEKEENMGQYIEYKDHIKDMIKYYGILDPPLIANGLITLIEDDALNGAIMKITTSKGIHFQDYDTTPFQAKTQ
compound,measurement,value
CCN(CC)C(=O)c1ccc(NC(=O)c2cc(-n3cnnc3)ccc2Cl)cc1,Potency,7.08 µM (active)
